# Results as given in PubChem BioAssay AID743255 (National Center for Advancing Translational Sciences (NCATS), 2014).
# About 910 (0.23%) of roughly 390,000 compounds were called active. Roughly 5% stayed inconclusive and do not appear here. For the sample, actives were picked, then their nearest neighbours and some compounds at random. Unmarked numbers belong to inactive results. The call rests on the fitted dose curve; in most records, active means well fitted inhibition curve with a large enough effect; inconclusive means small, poorly fitted or top-dose-only effect; inactive means no such curve, though single readings can be large or run the other way.
# Molecular target: Ubiquitin carboxyl-terminal hydrolase 1 (Homo sapiens) (UniProt O94782)
# Assay: Inhibitors of USP1/UAF1: Primary Screen; further: nearly all actives have a fitted effect of over 60% in size
# Details: recombinant USP1/UAF1, Ub-Rhodamine cleavage fluorescence; series mostly up to 57.1 µM; activity change, negative = inhibition: at the top concentration
# In short: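 High-throughput fluorogenic screen: 1nM USP1/UAF1 complex, Ub-Rho substrate 150nM final, 50mM HEPES pH 7.8 with 0.5mM EDTA, 0.1 mg/ml BSA, 1mM TCEP and 0.01% Tween-20.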
# On the % scale 0 is the no-effect control and ±100 the full control effect; potency means the concentration at half of the fitted maximal effect.
# Ubiquitin carboxyl-terminal hydrolase 1 (Homo sapiens), sequence (O94782 whole entry, looked up): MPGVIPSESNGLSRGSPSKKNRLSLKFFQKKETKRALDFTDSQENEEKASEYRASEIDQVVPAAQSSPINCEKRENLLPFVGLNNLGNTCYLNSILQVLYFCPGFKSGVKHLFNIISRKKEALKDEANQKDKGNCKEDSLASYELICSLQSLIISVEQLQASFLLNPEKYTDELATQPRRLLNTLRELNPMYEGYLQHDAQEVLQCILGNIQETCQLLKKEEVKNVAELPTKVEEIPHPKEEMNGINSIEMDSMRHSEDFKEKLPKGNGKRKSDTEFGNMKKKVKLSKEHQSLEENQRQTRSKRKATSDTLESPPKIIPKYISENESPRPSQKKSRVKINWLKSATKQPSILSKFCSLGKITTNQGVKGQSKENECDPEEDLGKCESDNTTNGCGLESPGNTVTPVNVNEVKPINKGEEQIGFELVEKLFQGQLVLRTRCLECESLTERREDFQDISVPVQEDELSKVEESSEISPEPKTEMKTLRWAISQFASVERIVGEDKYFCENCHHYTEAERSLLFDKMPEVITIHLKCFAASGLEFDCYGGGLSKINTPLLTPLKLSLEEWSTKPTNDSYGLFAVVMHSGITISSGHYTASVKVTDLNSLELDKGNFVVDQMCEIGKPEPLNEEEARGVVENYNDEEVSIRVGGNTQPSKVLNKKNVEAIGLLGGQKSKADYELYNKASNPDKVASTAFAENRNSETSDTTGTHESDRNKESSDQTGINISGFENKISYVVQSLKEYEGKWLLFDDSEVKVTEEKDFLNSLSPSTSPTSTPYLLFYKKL
SMILES,"activity change, negative = inhibition",Potency
CCc1nc(-c2cc(S(=O)(=O)N3CCN(c4ccc(OC)cc4)CC3)ccc2OC)no1,-17.7%,–
CCCCOc1ccc(C(=O)N2CC(=O)Nc3ccc(Br)cc3C2c2ccc(F)cc2)cc1 (stereo not drawn),-19.8%,–
COc1ccccc1NC(=O)c1cc(S(=O)(=O)NCCc2ccccc2)ccc1F,-29.6%,–
COc1ccc(NC(=O)C2CCN(c3ccc(Sc4ccc(C)cc4)nn3)CC2)c(OC)c1,-27.1%,–
COc1ccc(S(=O)(=O)/N=C2\C=C(NS(=O)(=O)c3ccccc3)C(=O)c3ccccc32)cc1,–,15.8 µM (active)
O=C(CN1CCN(Cc2ccc(Cl)cc2)C1=O)NCc1ccc(F)cc1,-1.87%,–
Cc1ccc(OC(=O)CSc2nnc(-c3cccs3)o2)cc1,-10.2%,–
COc1cc(C(=O)N2CCN(c3ccc(Nc4ccc(C)cc4)nn3)CC2)cc(OC)c1OC,-11.5%,–
Cc1ccc(OCC(=O)OCc2cc(=O)n3nc(C4CC4)sc3n2)cc1C,5.46%,–
O=C(CSc1nccn1-c1ccc(F)cc1)Nc1cccc2ccccc12,-23%,–
CCC(C)N1C(=O)S/C(=C/c2ccc(Sc3nc4ccccc4[nH]3)o2)C1=O (stereo not drawn),-9.54%,–
Cc1ccc(OCC(=O)Nc2ccc(Cl)c(-c3nc4ccccc4[nH]3)c2)cc1C,-1.29%,–
COc1ccccc1-c1cc(C(F)(F)F)nc(S(=O)(=O)CCCC(=O)Nc2ccc(F)cc2F)n1,-27.7%,–
O=C(NCc1ccccc1)c1cc(-c2cccc(Cl)c2)on1,-5.34%,–
Cc1ccc(Cl)cc1N(C)C(=O)C1CCCN(c2ncnc3onc(-c4ccc(F)cc4)c23)C1 (stereo not drawn),-14.7%,–
COc1ccc(-c2cn3c(n2)sc2cc(C(=O)Nc4ccc(F)cc4)ccc23)cc1,6.29%,–
CCc1ccccc1OCCSc1nc(-c2cccs2)nc2cc(=O)[nH]n12,-13.4%,–
COc1ccc(Cc2nc3ccc(C(=O)NCc4ccccc4Cl)cc3o2)cc1,-2.36%,–
CC(C)n1cnc2c(NCc3ccccc3)cc(OCC3CCN(C)CC3)cc21,–,17.8 µM (active)
COC(=O)CN1C(=O)CSc2ccc(S(=O)(=O)Nc3cc(C)ccc3C)cc21,-7.07%,–
CCOc1ccc(CNC(=O)C2CCN(c3nnc(-n4cccc4CNc4ccc(C)cc4)s3)CC2)cc1OC,8.02%,–
NS(=O)(=O)c1ccc2nc(NC(=O)COc3ccccc3)sc2c1,4.94%,–
CCc1ccc(NC(=O)c2cnc3c(-c4ccccc4)c(C)nn3c2C)cc1,-11.2%,–

SMILES,"activity change, negative = inhibition",Potency
Cc1cccc(N2CCN(C(=O)CCSCc3ccccc3F)CC2)c1C,-12.4%,–
CCCN1CCN(CCCNC(=O)c2cnn(-c3ccc(C)cc3)c2-n2cccc2)CC1,-10.7%,–
COc1cccc(NC(=O)Cn2c(=O)cc(C)c3c(C)nn(-c4cccc(F)c4)c32)c1,0.827%,–
CCc1cccc(NC(=O)CN(c2ccc(C)c(C)c2)S(=O)(=O)c2ccsc2C(=O)OC)c1,-10.4%,–
COc1cc(/C=C2/C(=O)NN(c3cccc(Cl)c3)C2=O)cc(Br)c1O,–,28.2 µM (active)
COc1ccc(-n2c(SC)nc3sc4c(c3c2=O)CCN(C(C)=O)C4)cc1,-26.9%,–
COc1ccc(S(=O)(=O)NCC(c2ccc(N(C)C)cc2)N2CCc3ccccc32)cc1OC (stereo not drawn),-19.8%,–
CC1(OC(=O)C2CCCC2)C(=O)C=C2C=C(c3ccc(C#N)cc3)OC=C2C1=O (stereo not drawn),–,31.6 µM (active)
Cc1ccc(CCNC(=O)c2nnc(Cc3cccc(F)c3)o2)cc1,-24.8%,–
CCN(CC)c1ccc(NC(=O)CN2C(=O)c3cccnc3Oc3ccc(Cl)cc32)c(C)c1,-7.26%,–
Cc1nc(SCCOc2ccc(Cl)cc2)[nH]c(=O)c1Cc1ccccc1,-21.7%,–
CN1C(=O)c2cccc3c(N)ccc(c23)C1=O,–,4.47 µM (active)
CCN(CC)CCNC(=O)Cn1ncc2c3ccccc3n(Cc3ccccc3C)c2c1=O,-16.9%,–
COc1ccccc1NC(=O)c1sc2nc(C)c(C(=O)Nc3ccc(Cl)cc3)c(-c3ccc(Br)cc3)c2c1N,-11.8%,–
COc1ccc(-n2c(=O)c3c(c4cc(OC)ccc4n3C)n(Cc3cccc(C)c3)c2=O)cc1,-22.4%,–
Cc1ccc(-c2nc3cccc(C)n3c2Nc2ccc3c(c2)OCCO3)cc1,-11.9%,–
O=C1Nc2ccc([N+](=O)[O-])cc2C1=Nc1cccc(CO)c1,–,25.1 µM (active)
CCOC(=O)c1c(NC(C)=O)c2c3c(sc2n1Cc1c(C)cc(C)cc1C)CCCC3,-23.7%,–
COc1cccc(C(=O)NCc2ccc3c(c2)CCN3C(=O)c2ccncc2)c1,-9.61%,–
Cc1onc(-c2ccc(F)cc2F)c1C(=O)Nc1cccc(C(F)(F)F)c1,-20.1%,–
O=C(O)c1ccc(Cn2c(SCc3ccc(F)cc3)nc3ccncc32)cc1,5.68%,–
Cc1ccc(Cn2c(CNC(=O)Cc3cccc(C)c3)nc3cccnc32)cc1,-24%,–
Cc1ccc2c(c1)N(C(=O)Nc1ccc(Br)cc1F)CCO2,-0.306%,–

SMILES,"activity change, negative = inhibition",Potency
CC1Cc2cc(S(=O)(=O)CCC(=O)Nc3ccc(F)c(Cl)c3)ccc2N1C(=O)C1CC1 (stereo not drawn),-4.08%,–
COc1ccc(NC(=O)CCCN2C(=O)CCn3nc(-c4cn(C)c5ccccc45)cc32)cc1OC,-13.8%,–
COC(=O)c1cc(NC(=O)CCc2c(C)nc3c4c(C)cc(C)nc4nn3c2C)cc(C(=O)OC)c1,-2.6%,–
O=C(CSc1nccn1C1CCCC1)Nc1cc(C(F)(F)F)ccc1Cl,-20.3%,–
CCOC(=O)c1cnc2c(C)cc(C)cc2c1Nc1ccc(N2CCOCC2)cc1,-5.54%,–
COc1cccc(CNC(=O)CCC(=O)N2CC3CCCN3c3ccccc32)c1 (stereo not drawn),4.94%,–
CCCC(=O)Nc1cc(C(=O)NCc2ccc(OC)cc2)ccc1S(=O)(=O)c1ccc(Cl)cc1,-8.93%,–
Cc1ccc(S(=O)(=O)Nc2nc(N)n(-c3ccccc3)n2)cc1,-2.87%,–
CN(C(=O)c1ccc2c(c1)N(Cc1cccc(Cl)c1)C(=O)c1ccccc1S2=O)C1CCCCC1 (stereo not drawn),-9.49%,–
COc1ccc(C(=O)c2oc3ccccc3c2NC(=O)COc2cccc(C)c2)cc1,6.34%,–
COc1ccc(Cc2nc3ccc(C(=O)NCc4ccc(OC)cc4OC)cc3o2)cc1,-4.95%,–
CCCN1C(=O)C(O)(CC(=O)c2ccc(CC)cc2)c2cc(Br)ccc21 (stereo not drawn),-6.09%,–
Oc1ccc2ccc3cccc[n+]3c2c1,–,28.2 µM (active)
O=[N+]([O-])c1ccc(C=Nc2ccc(Cl)cc2Cl)s1,–,28.2 µM (active)
Cc1oc(-c2ccccc2)nc1Cn1c(SCc2cccc(C(F)(F)F)c2)nc2cccnc21,-31.8%,–
CCOc1ccc(CNC(=O)c2cccc(Nc3nc4ccccc4n4nnnc34)c2)cc1OC,-12.5%,–
COc1ccc(N2CCN(C(=O)CSCc3nc(-c4ccccc4Cl)oc3C)CC2)cc1,-26.2%,–
CCN(CC)c1ccc(C2C(C(N)=O)=C(C)Nc3nc(SCc4ccccc4)nn32)cc1 (stereo not drawn),-32.9%,–
CCCSc1ncc(Cl)c(C(=O)Nc2c(C(=O)Nc3ccccc3)oc3ccccc23)n1,-10.5%,–
Cc1ccccc1C(=O)N1CCC(C(=O)Oc2ccc(C#N)cc2)CC1,3.04%,–
Cc1c(-c2nsc(NC(=O)c3cccc(Cl)c3)n2)nnn1-c1ccccc1C(F)(F)F,-1.05%,–
O=C(CCl)N(Cc1cccc([N+](=O)[O-])c1)c1cccc(Cl)c1,-2.98%,–
O=C(CC1N=C2c3ccccc3N=C(SCc3cccc(Cl)c3)N2C1=O)NCc1ccc2c(c1)OCO2 (stereo not drawn),-5.07%,–

SMILES,"activity change, negative = inhibition",Potency
CCC1CCCCN1Cc1c(O)ccc2c(=O)c(Oc3ccccc3Cl)c(C(F)(F)F)oc12 (stereo not drawn),-28.3%,–
O=C(CCSCc1ccccc1F)N1CCN(c2ccc(Cl)cc2)CC1,-7.91%,–
CCc1nn(CC(=O)N2CCN(c3cccc(C(F)(F)F)c3)CC2)c(=O)c2cc3occc3n12,-7.28%,–
CCOC(=O)CNC(=O)c1cc2c(=O)n3cccc(C)c3nc2s1,8.57%,–
CCN(CCCNC(=O)c1ccc(Sc2ccc(C)cc2)c(NC(C)=O)c1)c1cccc(C)c1,-9.52%,–
CCOc1ccc(OCC)c(NC(=O)c2cc(C)nc3c2c(C)nn3-c2cccc(Cl)c2C)c1,-1.64%,–
COCCCNC(=O)c1ccc(NC(=O)c2nsc3ccccc23)cc1,-13.5%,–
Fc1ccc(Nc2nc(SCc3ccccc3Cl)nc3ccccc23)cc1,-24.2%,–
Cc1ccc(NC(=O)NC(C)c2c(-n3cccc3)sc(C)c2C)c(C)c1 (stereo not drawn),-21.7%,–
CCOC(=O)c1ccc(NC(=O)CSc2nc3c([nH]c4ccccc43)c(=O)n2C)cc1,-16.3%,–
COc1ccc(OC)c2sc(N3CCN(C(=O)C4COc5ccccc5O4)CC3)nc12 (stereo not drawn),-8.78%,–
COc1ccc(CCNC(=O)c2nn(C)c3c2CSc2ccccc2-3)cc1OC,-21.5%,–
CC(C)(C)OC(=O)N1CCC(c2c(C(=O)NCCc3ccsc3)cnn2-c2ccc(F)cc2F)CC1,-26.8%,–
NC1=CC(=O)C(=O)c2cccnc21,–,3.55 µM (active)
Cc1cc(C)c2sc(NC(=O)c3ccc(S(=O)(=O)N4CCCC4)cc3)nc2c1,-22.5%,–
CCCN(CCC)C(=O)Cn1c(=O)n(-c2ccc(Cl)cc2)c(=O)c2c3c(sc21)CCCCC3,-14.7%,–
O=S(=O)(c1ccccc1)c1nc(-c2ccc(Cl)cc2Cl)oc1N1CCCCC1,-5.27%,–
COCCNC(=O)c1ccc2c(c1)N(Cc1cccc(Cl)c1)C(=O)c1ccccc1S2(=O)=O,-7.22%,–
COc1ccc([N+](=O)[O-])cc1C1NN=C(c2cccc3ccccc23)S1 (stereo not drawn),-9.93%,–
O=C(Cn1cnc2c(oc3ccccc32)c1=O)Nc1ccc(OC(F)(F)F)cc1,-19.8%,–
CCC(=O)Nc1c(C(=O)N2CCN(c3ccc(F)cc3)CC2)oc2ccccc12,-18.1%,–
CCOc1ccc(CCNC(=O)Cn2nc(CC)n3c(cc4sc(CC)cc43)c2=O)cc1OCC,-31.2%,–
CCc1ccc(CNC(=O)c2cc3c(=O)n(CC)c4ccccc4c3s2)cc1,-21.7%,–

SMILES,"activity change, negative = inhibition",Potency
COc1ccc(NC(=O)c2cc3cc(C)ccc3n2C)cc1,-6.32%,–
CCOC(=O)C1CCCN(C(=O)c2ccc3c(c2)sc2nc(-c4ccc(CC)cc4)cn23)C1 (stereo not drawn),-7.16%,–
O=C(CSc1oc(-c2ccc(F)cc2)nc1S(=O)(=O)c1ccc(Br)cc1)NC1CCCCC1,-4.45%,–
Oc1ccc(N=Cc2sc3ccccc3c2Cl)cc1,–,25.1 µM (active)
CCN(c1ncnc2c1cnn2-c1ccc(C)cc1)C1CCCCC1,-6.68%,–
CCOC(=O)c1c(SCC(=O)Nc2cccc(C)c2C)nc(=O)[nH]c1C,-6.81%,–
CCOC(=O)c1ccc(NC2=CC(c3ccc(OCC)cc3)N(c3ccc(C(=O)OCC)cc3)C2=O)cc1 (stereo not drawn),-18.2%,–
Cc1ccc(-c2nn(-c3ccccc3)cc2/C=C2\SC(=S)N(CCCCCC(=O)O)C2=O)o1,–,7.08 µM (active)
CCOc1ccc(CCNC(=O)c2cc3c(=O)n(C)c4ccccc4c3n2C)cc1,-22.7%,–
C#CCOCCOCCOCCNc1nc(N2CCN(C(=O)CCCCCCCCCCNC(=O)[C@H]([C@@H](C)CC)n3cc(CCCCN=C(N)N)nn3)CC2)nc(N2CCN(C(=O)CCCCCCCCCCNC(=O)[C@H](CO)n3cc(CCCSC)nn3)CC2)n1,–,28.2 µM (active)
COc1c(Cl)cc(C(=O)N(Cc2ccccc2F)C2CCS(=O)(=O)C2)cc1Cl (stereo not drawn),0.438%,–
CCc1ccccc1NC(=O)c1ccc(F)c(S(=O)(=O)NC2CCCCCC2)c1,-12.3%,–
C#CCOCCOCCOCCNc1nc(N2CCN(C(=O)C([C@@H](C)CC)n3cc(C(N)COC(=O)C(F)(F)F)nn3)CC2)nc(N2CCN(C(=O)[C@H](CCCCN)n3cc(C(N)CC(C)C)nn3)CC2)n1 (stereo partly drawn),7.14%,–
CCN(CCCNC(=O)c1cc2c(=O)n(CC)c3ccccc3c2s1)Cc1ccccc1,–,28.2 µM (active)
CCCCS(=O)(=O)c1oc(-c2cccs2)nc1S(=O)(=O)c1ccccc1,-25.3%,–
CC(=O)Nc1cccc(NC(=O)CSc2cn(CC(=O)N3CCCC3)c3ccccc23)c1,18.7%,–
CCOC(=O)N1CCc2c(sc3c2C(=O)NC(c2ccccc2F)N3)C1 (stereo not drawn),-21.4%,–
CCOC(=O)c1c(C)[nH]c2c1-c1ccccc1C(=O)C2=O,–,1.26 µM (active)
COc1ccc(S(=O)(=O)Nc2cc3c(C(=O)OC(C)C)c(C)oc3c3ccccc23)cc1,-16%,–
CCc1ccc2oc(-c3ccc(NC(=O)c4cc5ccccc5o4)cc3)nc2c1,0.213%,–
CCc1nc2cccnc2n1-c1ccc(CC(=O)Nc2c(C)cccc2C)cc1,16.9%,–
